# High-throughput results (PubChem)
# HT1080 IDH1KD tx: HT-1080 IDH1 knockdown cell toxicity (counter line). HT-1080 IDH1 knockdown viability, ATP luminescence, 48 h. Potency, µM (doses to about 46.1 µM), usual class: cytotoxic. 2% of 360,000 active
#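 Assay cells: HT-1080 with IDH1 knockdown, 750 per well, RPMI/5% FBS. Exposure: 48 h at 37 °C following 2 h pre-incubation. Read: CellTiter-Glo luminescence; fitted concentration-response, curve class assigned.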
# HT1080-NT tox: kills 2HG-producing HT-1080-NT fibrosarcoma cells | Potency, µM (top dose mostly 46.1 µM), actives largely listed as cytotoxic | HT-1080-NT fibrosarcoma viability, CellTiter-Glo ATP luminescence, 48 h | 1.6% of 360,000 active;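 note: NT is the 2HG producing partner of a matched IDH1 knockdown line; nearly all actives have a fitted effect of over 55% in size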
#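 HT-1080-NT fibrosarcoma cells (2HG-overproducing), 750 cells/well in RPMI with 5% FBS, dosed after 2 h and incubated 48 h at 37C. CellTiter-Glo luminescence normalized to DMSO and no-cell wells; concentration-response curves fitted and classed.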
# ATXN2 expr inh: ATXN2 expression inhibition; 0.72% of 360,000 active; HEK-293 ATXN2-luciferase reporter, luminescence, 24 h; AID 1745845; Potency, µM (highest dose often 57 µM), most hits filed as inhibitors; note: nearly all actives have a fitted effect of over 55% in size
#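 qHTS (up to 57 uM final) was run with 24 h compound exposure of reporter cells at 37 °C. Each well was multiplexed: SteadyGlo luminescence measured ATXN2-luciferase expression after a fluorogenic Gly-Phe-AFC viability readout (25 uM final).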
# KB-V1 cytotox: KB-V1 MDR subline cytotoxicity; KB-V1 MDR cells viability, CellTiter-Glo, 72 h; Potency, µM (highest dose often 46.1 µM), usual class: cytotoxic; 3.4% of 400,000 active; AID 1347076; note: nearly all actives have a fitted effect of over 60% in size
#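 KB-V1 MDR subline cells in DMEM (phenol-red free, 10% FBS) exposed to compounds in qHTS concentration series for 72 h at 37 degrees C. Viability read by CellTiter-Glo luminescence; concentration-effect curves fitted after normalization and correction.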
# S2 tox: reduces viability in counter-screen for ATXN expression inhibitors | S2 cells (HEK-293 line with an ATXN2-luciferase reporter) viability, CellTiter-Fluor protease fluorescence, 24 h | Potency, µM (top dose mostly 56.7 µM), actives largely listed as cytotoxic | 0.49% of 400,000 active | AID 651635; note: nearly all actives have a fitted effect of over 40% in size
# KB-3-1 cytotox: kills parental KB-3-1 adenocarcinoma cells | KB-3-1 viability, CellTiter-Glo ATP luminescence, 72 h | Potency, µM (highest dose often 46.1 µM), actives largely listed as cytotoxic | 1.4% of 400,000 active | AID 1347075; note: nearly all actives have a fitted effect of over 60% in size
#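 Cytotoxicity measured as CellTiter-Glo luminescence after 72 h at 37 C. Compound titrations were pinned onto drug-naive KB-3-1 parental adenocarcinoma cells grown in DMEM with 10% FBS, and normalized data fitted to concentration-response curves.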
# A number is an active result; i = inactive; ? = inconclusive; nt = no result shown; ! = a repeat was not active; [ ] = another dose, or the depositor's remark. An excerpt weighted towards active compounds, which were near 6.2% of everything screened. Calls come from the whole dose curve; as a rule, active = well fitted curve in the direction sought with a large enough effect; inconclusive = small, poorly fitted or top-dose-only effect, or another doubt; inactive = no such curve, though single readings can be large; an effect the other way counts as inactive or inconclusive.
SMILES,HT1080 IDH1KD tx,HT1080-NT tox,ATXN2 expr inh,KB-V1 cytotox,S2 tox,KB-3-1 cytotox
COc1ccc(/C=N/NC(=O)c2cccc(NC(=O)c3ccccc3Cl)c2)cc1,2.3µM,5.8µM,i,i,?,16µM
COc1ccc(/C=N/NC(=S)Nc2cc(S(=O)(=O)N3CCOCC3)ccc2N2CCOCC2)cc1O,16µM,21µM,i,?,i,?
CCC(C)Sc1cccc(-c2nc3cc(C)ccn3c2NC2CCCCC2)c1 (configuration not stated),18µM,12µM,?,16µM!,?,?
CCc1ccc2[nH]c(=O)c(CN(Cc3ccco3)Cc3nnnn3Cc3ccco3)cc2c1,nt,nt,nt,i,nt,?
O=C(NCc1cccs1)c1ccc(CSc2nc3ccncc3n2Cc2ccccc2F)cc1,nt,nt,i,i,i,i
COc1ccccc1NC(=O)N1CCN(c2ccc3nnc(-c4ccc(F)cc4)n3n2)CC1,?,26µM,18µM!,?,nt,i
O=c1cc(CSc2nnc(-c3cccs3)n2Cc2ccccc2)nc2sc3ccccc3n12,26µM,i,i,?,?,i
NS(=O)(=O)c1ccc(N2N=C(c3ccccc3)CC2c2cccc(F)c2)cc1 (configuration not stated),i,i,i,?,i,?
CC1=CC(C)(C)NC(=S)N1c1cccc(C)c1,8.9µM!,8.9µM!,i,i,i,i
Cc1ccccc1C(=O)Oc1cc(-c2ccc3c(c2)OCO3)cc(=O)c2c(C)oc(C)c12,nt,nt,i,i,i,i
COC(=O)C1=CN(c2ccc(C)cc2)C(N)=C(C#N)C1c1ccc(OC)cc1 (configuration not stated),?,i,nt,23µM,nt,23µM
CCCCNC(=O)C(C#N)c1nc2ccccc2nc1N1CCN(Cc2ccc3c(c2)OCO3)CC1 (configuration not stated),i,i,i,i,i,i
O=C1CCc2cc(-c3csc(-c4ccc(O)cc4)n3)ccc2N1,nt,nt,nt,i,nt,i
CCc1nnc2n1N=C(c1ccc(OC)cc1)CS2,?,?,i,16µM,i,23µM
O=C(/C=C/c1ccco1)N1CCN(C/C=C/c2ccccc2)CC1,i,i,i,15µM,i,i
Cc1ccc(-c2nc(CS(=O)(=O)CC(=O)Nc3ccc(Br)cc3F)c(C)o2)cc1,nt,nt,nt,i,nt,i
COc1ccc(N(CC(=O)NCc2ccc(F)cc2)S(=O)(=O)c2c(C)noc2C)cc1,i,i,i,i,i,i
CS(=O)(=O)N(CC(=O)N/N=C/c1ccccc1C(=O)O)c1cccc(Cl)c1Cl,i,i,i,i,i,i
CC1(C(=O)NS(=O)(=O)c2cccc(Cl)c2)CCN1C(=O)CC1CCCC1 (configuration not stated),i,i,i,i,i,i
O=C(OCC(=O)N1CCOCC1)C(c1ccccc1)c1ccccc1,i,i,i,21µM,i,i
Cc1ccc(C(=O)CSc2nnc(-c3ccc4[nH]c(C)c(C)c4c3)o2)cc1C,i[9.24 µM],i,?,i,?,i
Cn1nnnc1SCCCNCc1ccccc1OCc1ccccc1F,nt,nt,i,i,?,i
COc1ccccc1C(=O)Nc1ccc(S(=O)(=O)N2CCc3ccccc32)cc1,i,i,i,?,i,i
COc1ccc(CNCCC(c2ccccc2)c2ccc(OC(C)C)cc2)cc1OC (configuration not stated),18.4µM,20.6µM,i,?,i,?
CC1CCC2(C1)N=C(Nc1nc3ccccc3o1)NC1=C2C(=O)CCC1 (configuration not stated),nt,nt,nt,i,nt,i
Cc1ccc(C)c(N2CCN(C(=O)Cn3cnc4nc5c(cc4c3=O)CCCC5)CC2)c1,nt,nt,i,i,?,i
CCCCC#Cc1cncc(C(=O)NN)c1,i,i,?,i,i,i
CCOC(=O)Cc1c(C)nc2c(-c3ccc(Cl)cc3)c(C)[nH]n2c1=O,10µM,13µM,?,?,i,?
